# Among all 48,000 compounds or so, about 13,000 (27%) showed an effect of 50% or more. The list shows a part of the results.
# Tested on: Wolbachia pipientis
# Test: Anti-Wolbachia Cell-Based Screen
# Type: functional
# Set-up: scale not given: in the data most compounds retested in dose-response had high values
# Conditions: 5 µM
row,Structure (SMILES),Percent Effect [%]
1,CCOc1ccc(NC(=O)c2oc(CC)cc2C)cc1CO,-16.02
2,N#CCCN(c1ccccc1)S(=O)(=O)CC1CCCCO1 (stereo not drawn),-2.973
3,CSc1nsc(NC(=O)c2cc(C3CC3)nn2C)n1,105.4
4,CCN(Cc1ccc(Cl)s1)S(=O)(=O)CCOC,-12.02
5,Cc1noc(C)c1CN1CCc2cnn(C)c2C1COCC1CC1.O=C(O)C(F)(F)F.O=C(O)C(F)(F)F (stereo not drawn),-11.43
6,Cc1cccc(SC2CCN(C(=O)CCCn3cnnn3)CC2)c1,97.25
7,COc1cccc(C(=O)N(C)Cc2ncc(C)c(OC)c2C)c1OC,-3.642
8,CNC(=O)C1(c2cnccn2)CCCN1C(=O)c1ccn(C)n1 (stereo not drawn),-6.037
9,Cc1ccnc(C2(C)CCCN2S(=O)(=O)c2cccnc2)n1 (stereo not drawn),132.4
10,Cc1nnc(CN2CCN(C)C3(CCNC(=O)CC3)C2)s1 (stereo not drawn),-6.186
11,NC(=O)CN1CCC(Nc2ccnc3ccc(Cl)cc23)CC1,13.98
12,Cc1ccccc1C(=O)Nc1cnn(CC(=O)NC2CCCC2)c1,-2.578
13,Cc1nc(C)n(CC2CCCN(c3ncnc4sccc34)C2)n1 (stereo not drawn),4.886
14,CCSCCC(C)N(C)C(=O)c1cc(C)on1 (stereo not drawn),-12.53
15,CC(C)(N)c1nc(C(F)F)cc(=O)[nH]1.Cl,0.5685
16,CN1CCOC(CNCc2coc(-c3ccccc3)n2)C1 (stereo not drawn),-3.46
17,CN(C)CC1(O)CCN(S(=O)(=O)c2ccc(F)c(F)c2)C1 (stereo not drawn),-14.25
18,CN(CC(=O)N1CCCCC1c1nc(C(C)(C)C)cs1)C1CC1 (stereo not drawn),131.5
19,COc1cc(CNc2cnn(C(C)(C)C)c(=O)c2Cl)ccn1,-46.44
20,O=C(NCc1cccs1)C1CCN(c2cc(-n3ccnc3)ncn2)CC1,-1.807
21,Cc1nc2cc(F)ccc2cc1C(=O)N1CCN(CC(C)O)CC1 (stereo not drawn),-9.577
22,Cc1nn(C)c(Cl)c1C1CCCN1C(=O)c1ccnn1C (stereo not drawn),108
23,CCC[C@@H]1CN(Cc2c[nH]c(CC3CCCC3)n2)C[C@H]1C(=O)O,-10.74

row,Structure (SMILES),Percent Effect [%]
1,CC(C)N1CCOCC2(CN(Cc3nccs3)CCO2)C1.O=C(O)C(F)(F)F.O=C(O)C(F)(F)F (stereo not drawn),13.74
2,COCCn1ccc(=O)c(OCC(=O)Nc2cccc(C(C)=O)c2)c1C,6.255
3,CS(=O)(=O)N1CCC(CSc2ccccc2)C1 (stereo not drawn),7.413
4,CN(C)C(=O)c1nc(-c2ccc(S(C)(=O)=O)cc2)c2cnccn12,107.6
5,Cc1noc([C@]23COC[C@H]2CN(C(=O)CN(C)C)C3)n1.O=C(O)C(F)(F)F,111.8
6,O[C@H]1COCCN(Cc2cccc(C(F)(F)F)c2)C1,1.348
7,c1cnnc(NCC2CN(Cc3cccc4c3OCCO4)CCO2)c1 (stereo not drawn),4.711
8,O=C(NCc1ccoc1)Nc1ccc(CN2CCOC2=O)cc1,-1.544
9,CCOCC(=O)N1C[C@H]2CCC[C@@]2(COC)C1,105.6
10,Cc1cc(CNC(=O)N2CCN(C(C)c3cccnc3)CC2)c(C)o1 (stereo not drawn),-1.868
11,COCCn1cc(C(=O)N2CCCC2c2ccccc2C)ccc1=O (stereo not drawn),-35.63
12,CC(C)Nc1nc(O)cc(C(C)n2ncc3ccccc3c2=O)n1 (stereo not drawn),144.2
13,CN1C(=O)CCCC12CCCN(C(=O)c1cc(F)cc(F)c1)C2 (stereo not drawn),108.3
14,CCCc1cc(C(=O)N2CCC3(CCCNC3=O)C2)cs1 (stereo not drawn),9.333
15,CCc1nc(C2CCCN2c2ncc(C(N)=O)cc2Cl)no1 (stereo not drawn),-14.14
16,O=C(CN1CCC(c2cccc(F)c2)C1)NCc1ccco1 (stereo not drawn),-26.03
17,CC(=O)N1N=C(c2ccccc2)OC1C(=O)NCC(=O)OC(C)(C)C (stereo not drawn),126.7
18,c1csc(N2CCCN(Cc3noc(C4CC4)n3)CC2)n1,107.3
19,O=C(Cc1ccco1)N1C[C@@H]2COC[C@]2(COCC2CCOCC2)C1,-6.133
20,CN(CCCc1ccccc1)C(=O)c1cn2c(n1)CNCC2,13.8
21,Cc1nc(CNCc2ccc(N3CCC(CO)CC3)nc2)cs1,-0.2455
22,O=C(CNC(=O)C1CC1)NCC1CCCC1,-13.86
23,CC(=O)c1cc(CC(=O)N2CCCC2c2nc(C(C)C)no2)cs1 (stereo not drawn),-13.65

row,Structure (SMILES),Percent Effect [%]
1,CN(C)C(=O)c1nc(-c2ccc(S(C)(=O)=O)cc2)c2ccccn12,94.54
2,CN(Cc1nc2ccccc2[nH]1)C(=O)CN(C)c1ccc(Cl)cn1,9.224
3,Cc1csc(CCNc2ccc(C#N)cn2)n1,-3.132
4,COc1cccc(NC(=O)N(CCC(F)(F)F)C[C@H](O)CO)c1,-14.76
5,Cc1cccnc1CNC(=O)NC(C)Cc1c(C)nn(C)c1C (stereo not drawn),-5.579
6,Cc1cnc(N2CC3(CCN(C(=O)c4ccoc4)C3)C2)nc1,-4.182
7,CN(Cc1ccco1)C(=O)CN1CCOC(Cn2cncn2)C1 (stereo not drawn),96.26
8,COc1ccc2c(c1)CCCN2C(=O)c1cccc(N(C)C)c1,-8.665
9,Cn1cc(C(=O)N2CCN(c3ncccn3)CC2)ccc1=O,122.7
10,Cn1nc(C2CN(S(C)(=O)=O)C2)c2nccnc21,134.2
11,N#CC1COCCN1S(=O)(=O)c1ccc2c(c1)CCC2 (stereo not drawn),4.042
12,Cc1ccc(O)c(C(=O)N2CCOCC2c2c(C)nn(C)c2C)c1 (stereo not drawn),110.1
13,Cc1noc(C)c1-c1n[nH]c2c1CN(S(=O)(=O)c1cccs1)CC2,16.83
14,CN(C)C(=O)Cc1ccccc1NCc1noc(-c2ccccc2)n1,11.76
15,COC(=O)[C@@H](NC(=O)c1coc(COc2cccc(F)c2F)n1)C(C)C,-36.4
16,CCN(Cc1ccccc1)c1ncnc2c(C)nn(CC)c12,90.55
17,c1cnnc(N[C@@H]2CC[C@@H]3CN(Cc4ccc5[nH]ccc5c4)C[C@@H]32)c1,53.89
18,CC(=O)N1CC2(CCCN2Cc2ccc(Cl)cc2)Cc2ccccc21 (stereo not drawn),134.6
19,COCC1CN(C(=O)Nc2cc(C(F)(F)F)ccc2F)CCO1 (stereo not drawn),-13.47
20,Cc1cc(CN(C)C(=O)C2CCS(=O)(=O)C2)no1 (stereo not drawn),3.983
21,CN1CCOC[C@H]1c1nc(-c2ccccc2)c[nH]1,1.409
22,COCCN(C)C[C@@H]1CN(C(=O)c2c(C)cccc2OC)C[C@@H]1CO,2.605

# — ChEMBL document CHEMBL3988442, “University of Dundee, Small-Polar-MMV Screening Library” (2021)
